The text below walks through data of PubChem BioAssay (NCI).

Test systems include SR leukemia; RPMI-8226 leukemia; OVCAR-8 ovarian; OVCAR-4 ovarian; SK-OV-3 ovarian; IGROV1 ovarian; HS 578T breast; NCI/ADR-RES ovarian.
Assay in all cases: NCI-60 one-dose screen, 48 h (100 = growth as untreated, 0 = no growth, -100 = all killed)
The subject of the next experiment is OVCAR-5 ovarian. Particulars: 10 µM unless noted.
A further experiment concerns OVCAR-3 ovarian. The settings on record: 10 µM unless noted.

Values joined by “and” are separate entries in the source; they are usually repeats but may differ in a detail not shown here. Equal entries are not always repeated. About 83,000 compounds went through this panel and 20% of them were active in at least one assay; those are over-represented in the sample as a whole.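 Values shown are percent growth following 48 h exposure of cells in 96-well plates to a single concentration of compound; below 10 was considered active.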 Values without a mark were called inactive. Active and inactive are the calls of the source.

Turning to `Cc1c(C(=O)OCCCCOC(=O)c2c(C)n(C)c3scc[n+]23)[n+]2ccsc2n1C`, the growth in the experiment on SR leukemia (10 µM unless noted) was 117%; with RPMI-8226 leukemia (10 µM unless noted) it was 96.1%; in the experiment with OVCAR-8 ovarian (10 µM unless noted) it was 96.2%; in the experiment on OVCAR-5 ovarian it was 83.5%; in the experiment with OVCAR-4 ovarian (10 µM unless noted) it was 103%; in the experiment on SK-OV-3 ovarian (10 µM unless noted), 103%. Besides, the growth in the experiment on IGROV1 ovarian (10 µM unless noted) is 110%; in the experiment on OVCAR-3 ovarian it was 95.3%; in the experiment with HS 578T breast (10 µM unless noted), 179%; in the experiment on NCI/ADR-RES ovarian (10 µM unless noted) it was 110%.
`C=C1C(=O)O[C@H]2[C@H]1CC/C(CNS(=O)(=O)c1ccc3ccccc3c1)=C\CC[C@@]1(C)O[C@@H]21`: the growth is -12.4% (active) in the experiment on SR leukemia (10 µM unless noted); -4.34% (active) in the experiment with RPMI-8226 leukemia (10 µM unless noted); -17.2% (active) in the experiment on OVCAR-8 ovarian (10 µM unless noted); 14.9% in the experiment with OVCAR-5 ovarian; 24.2% with OVCAR-4 ovarian (10 µM unless noted); 84.6% in the experiment with SK-OV-3 ovarian (10 µM unless noted). In addition, the growth with IGROV1 ovarian (10 µM unless noted) was 37.1%; in the experiment on OVCAR-3 ovarian, -39.6% (active); in the experiment with HS 578T breast (10 µM unless noted) it was 67%; in the experiment with NCI/ADR-RES ovarian (10 µM unless noted), 65.2%.
As for `Cc1ccc(NC(=O)N/C(N)=N/c2nc(=O)c3ccccc3s2)cc1`, the growth in the experiment on SR leukemia (10 µM unless noted) is 88.1%; in the experiment on RPMI-8226 leukemia (10 µM unless noted), 101%; in the experiment with OVCAR-8 ovarian (10 µM unless noted) it was 101%; in the experiment on OVCAR-5 ovarian, 102%; with OVCAR-4 ovarian (10 µM unless noted) it was 99.8%; in the experiment with SK-OV-3 ovarian (10 µM unless noted), 94.5%. Further, the growth was 91.9% in the experiment with IGROV1 ovarian (10 µM unless noted), 100% with OVCAR-3 ovarian, 82.9% in the experiment with HS 578T breast (10 µM unless noted) and 110% in the experiment on NCI/ADR-RES ovarian (10 µM unless noted).
Turning to `CC(=O)/C=C/c1ccc(N(CCO)Cc2ccc(C(C)(C)C)cc2)cc1`, the growth in the experiment with SR leukemia (10 µM) is 83%; with SR leukemia (100 µM), -62.1% (active); in the experiment with RPMI-8226 leukemia (10 µM), 84.7%; with RPMI-8226 leukemia (100 µM), -34.9% (active); in the experiment on OVCAR-8 ovarian (10 µM) it was 80.7%; in the experiment with OVCAR-8 ovarian (100 µM) it was -81.1% (active). In addition, the growth with OVCAR-4 ovarian (10 µM) is 65.7%; in the experiment on OVCAR-4 ovarian (100 µM), -89.2% (active); in the experiment with SK-OV-3 ovarian (10 µM) it was 83.7%; with SK-OV-3 ovarian (100 µM), -99% (active); with IGROV1 ovarian (10 µM), 96.6%; with IGROV1 ovarian (100 µM), -65.9% (active). For the same compound, the growth with HS 578T breast (10 µM) was 65%; with HS 578T breast (100 µM), -52.9% (active); with NCI/ADR-RES ovarian (10 µM) it was 67%; in the experiment with NCI/ADR-RES ovarian (100 µM), -88.3% (active).
Turning to `COc1ccc(-c2cc(-c3cccc(Cl)c3)c(C#N)c(=O)[nH]2)c(OC)c1`, the growth is 111% with SR leukemia (10 µM unless noted); 68.3% in the experiment on RPMI-8226 leukemia (10 µM unless noted); 94.4% with OVCAR-8 ovarian (10 µM unless noted); 99.1% in the experiment on OVCAR-5 ovarian; 91.8% with OVCAR-4 ovarian (10 µM unless noted); 114% with SK-OV-3 ovarian (10 µM unless noted). For the same compound, the growth in the experiment with IGROV1 ovarian (10 µM unless noted) is 92.1%; in the experiment on OVCAR-3 ovarian, 90.5%; in the experiment on HS 578T breast (10 µM unless noted), 74.4%; in the experiment with NCI/ADR-RES ovarian (10 µM unless noted) it was 90.9%.
`COc1c(F)cc(-n2c(C(=O)N3CC(F)C3)cc3cccnc32)cc1F`: the growth in the experiment on SR leukemia (10 µM unless noted) was 97.1%; in the experiment on RPMI-8226 leukemia (10 µM unless noted) it was 95.1%; with OVCAR-8 ovarian (10 µM unless noted) it was 102%; in the experiment on OVCAR-5 ovarian, 100%; with OVCAR-4 ovarian (10 µM unless noted), 97.1%; in the experiment with SK-OV-3 ovarian (10 µM unless noted) it was 111%. Also, the growth with IGROV1 ovarian (10 µM unless noted) is 94.4%; in the experiment with OVCAR-3 ovarian, 101%; with HS 578T breast (10 µM unless noted), 105%; with NCI/ADR-RES ovarian (10 µM unless noted) it was 90.7%.
On to `C=C1C(=O)O[C@H]2[C@H]1CC/C(COC(=O)NCc1ccc(Cn3c(=O)sn(CCCI)c3=O)cc1)=C\CC[C@@]1(C)O[C@@H]21`, for which the growth with SR leukemia (10 µM unless noted) was 8.4% (active); in the experiment on RPMI-8226 leukemia (10 µM unless noted) it was -6.45% (active); in the experiment on OVCAR-8 ovarian (10 µM unless noted), 37.7%; with OVCAR-5 ovarian it was 71.1%; in the experiment with OVCAR-4 ovarian (10 µM unless noted), 17.7%; in the experiment with SK-OV-3 ovarian (10 µM unless noted) it was 101%. In addition, the growth was -0.0888% (active) in the experiment with IGROV1 ovarian (10 µM unless noted), -33.4% (active) in the experiment with OVCAR-3 ovarian, 78.4% in the experiment with HS 578T breast (10 µM unless noted) and 102% with NCI/ADR-RES ovarian (10 µM unless noted).
Consider `O=C1Nc2ccccc2/C1=C/c1cccn1CCCCCn1c2ccccc2c(=O)c2ccccc21`, for which the growth with SR leukemia (10 µM unless noted) is 76.1%; with RPMI-8226 leukemia (10 µM unless noted) it was 22.1%; in the experiment on OVCAR-8 ovarian (10 µM unless noted), 45.6%; with OVCAR-5 ovarian, 82.6%; in the experiment with OVCAR-4 ovarian (10 µM unless noted) it was 57.1%; with SK-OV-3 ovarian (10 µM unless noted), 90.4%. Besides, the growth in the experiment on IGROV1 ovarian (10 µM unless noted) is 73%; in the experiment with OVCAR-3 ovarian it was 70.9%; in the experiment on HS 578T breast (10 µM unless noted), 90.5%; with NCI/ADR-RES ovarian (10 µM unless noted) it was 60.9%.
For the compound `CC(=O)Nc1c(I)c(NC(C)=O)c(I)c(C(=O)O)c1I`, the growth in the experiment with SR leukemia (10 µM unless noted) was 86.7% and 80.5%; with RPMI-8226 leukemia (10 µM unless noted), 106% and 112%; in the experiment with OVCAR-8 ovarian (10 µM unless noted), 101% and 96.3%; in the experiment on OVCAR-5 ovarian, 102% and 108%; in the experiment on OVCAR-4 ovarian (10 µM unless noted), 90.4%; with SK-OV-3 ovarian (10 µM unless noted), 105% and 110%. The growth in the experiment on IGROV1 ovarian (10 µM unless noted) is 108%; in the experiment on OVCAR-3 ovarian it was 111% and 116%; in the experiment on HS 578T breast (10 µM unless noted), 105% and 171%; in the experiment with NCI/ADR-RES ovarian (10 µM unless noted) it was 106% and 109%.
For `CNC(=O)c1cc(Oc2ccc3nc(NC(=O)Nc4ccc(C(F)(F)F)cc4)sc3c2)ccn1`, the growth in the experiment with SR leukemia (10 µM unless noted) is 70.6%; with RPMI-8226 leukemia (10 µM unless noted), 70.4%; in the experiment on OVCAR-8 ovarian (10 µM unless noted) it was 48.5%; in the experiment on OVCAR-5 ovarian, 93.9%; in the experiment with OVCAR-4 ovarian (10 µM unless noted), 37.7%; with SK-OV-3 ovarian (10 µM unless noted), 105%. Moreover, the growth in the experiment on IGROV1 ovarian (10 µM unless noted) is 70.9%; in the experiment on OVCAR-3 ovarian it was 24%; in the experiment on HS 578T breast (10 µM unless noted), 30%; in the experiment on NCI/ADR-RES ovarian (10 µM unless noted), 58.4%.
Turning to `CCOC(=O)c1c(-c2ccc(C)cc2)c(C#N)c(=O)n(-c2cccc(C(F)(F)F)c2)c1N`, the growth in the experiment with SR leukemia (10 µM unless noted) was 102%; in the experiment with RPMI-8226 leukemia (10 µM unless noted), 104%; in the experiment on OVCAR-8 ovarian (10 µM unless noted), 103%; with OVCAR-5 ovarian, 93%; with OVCAR-4 ovarian (10 µM unless noted), 106%; with SK-OV-3 ovarian (10 µM unless noted) it was 108%. The growth is 107% in the experiment with IGROV1 ovarian (10 µM unless noted), 106% with OVCAR-3 ovarian, 105% with HS 578T breast (10 µM unless noted) and 109% in the experiment on NCI/ADR-RES ovarian (10 µM unless noted).
Take `O=C([C@H]1C[C@H]1c1ccc(S(F)(F)(F)(F)F)cc1)N1CCN(c2cc(Cl)ccc2C(F)(F)F)CC1`: the growth in the experiment on SR leukemia (10 µM unless noted) is 88.1%; with RPMI-8226 leukemia (10 µM unless noted), 75.8%; in the experiment with OVCAR-8 ovarian (10 µM unless noted) it was 92.2%; with OVCAR-5 ovarian, 95.3%; in the experiment on OVCAR-4 ovarian (10 µM unless noted), 90.7%; in the experiment on SK-OV-3 ovarian (10 µM unless noted) it was 79.1%. Further, the growth was 73.3% in the experiment on IGROV1 ovarian (10 µM unless noted), 100% with OVCAR-3 ovarian, 91.4% with HS 578T breast (10 µM unless noted) and 95.5% in the experiment with NCI/ADR-RES ovarian (10 µM unless noted).
